This is one part of the list. The source made the active and inactive calls. Unless noted, the rule behind the calls is not given here.

Experiment [1] in a line: inhibition of Brca1/Bard1 split-luciferase complementation, confirmation, counter-screen for Mdm2/MdmX interaction inhibitor project, luminescence, single concentration (AID 504668). The following applies: Brca1/Bard1 bimolecular luciferase complementation counterscreen, at 8 µM, stronger effect = higher value.
The target in experiment [2] is PEG-3 (UniProt Q6IN02). The experiment in a line: Peg3 promoter luciferase inhibitors, potency, dose response, cell-based, HeLa, CREF/GAPDH counter-screen panel (AID 624167). The following applies: CREF/GAPDH counter-screens; HeLa PEG-Prom luciferase reporter, overnight, run 1, dose range 1, at 100 µM (top of the series) unless noted. On the technique in general: A counterscreen serves to expose hits that act by an unwanted route or on another target.

In experiment [3] the target is PEG-3 (UniProt Q6IN02). Described as above. The following applies: CREF/GAPDH counter-screens; HeLa PEG-Prom luciferase reporter, overnight, run 2, dose range 1, at 100 µM (top of the series) unless noted.
Experiment [4] relates to Rat fibroblasts (CREF). The description is as above. Conditions: CREF/GAPDH counter-screens; run 1, dose range 1, at 100 µM (top of the series).
Experiment [5] has as its system Rat fibroblasts (CREF). Described as above. The following applies: CREF/GAPDH counter-screens; run 2, dose range 1, at 100 µM (top of the series).
Experiment [6] is described as follows: Peg3 promoter reporter inhibitors, retest, confirmation, cell-based, HeLa, luciferase reporter, single concentration (AID 602417;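 active = at 20 µM dose, 40% or more inhibition averaged across four replicates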). The following applies: HeLa PEG-Prom luciferase reporter, luminescence, overnight; at 20 µM; stronger effect = higher value. (In a reporter assay the amount or activity of a reporter protein is the signal.)

Sequence of PEG-3 (Q6IN02 whole entry, looked up): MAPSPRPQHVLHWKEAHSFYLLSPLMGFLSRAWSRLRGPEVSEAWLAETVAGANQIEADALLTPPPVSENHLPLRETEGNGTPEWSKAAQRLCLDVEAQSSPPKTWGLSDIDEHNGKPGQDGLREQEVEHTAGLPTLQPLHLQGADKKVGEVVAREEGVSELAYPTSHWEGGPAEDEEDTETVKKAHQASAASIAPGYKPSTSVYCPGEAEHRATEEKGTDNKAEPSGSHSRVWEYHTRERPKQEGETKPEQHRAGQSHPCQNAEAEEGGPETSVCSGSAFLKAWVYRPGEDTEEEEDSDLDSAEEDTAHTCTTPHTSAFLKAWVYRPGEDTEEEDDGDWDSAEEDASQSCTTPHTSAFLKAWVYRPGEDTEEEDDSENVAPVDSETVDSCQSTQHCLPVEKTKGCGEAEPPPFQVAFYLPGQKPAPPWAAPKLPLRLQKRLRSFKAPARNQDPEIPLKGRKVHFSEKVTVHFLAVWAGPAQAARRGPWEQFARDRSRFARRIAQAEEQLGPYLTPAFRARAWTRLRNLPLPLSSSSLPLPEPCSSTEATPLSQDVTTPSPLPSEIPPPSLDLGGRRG

A word on the inhibition: it is the relative decrease from the control value, in per cent. Consider `O=C(NC1=NCCS1)C1COc2ccccc2O1` (stereo not given), for which the inhibition is 34% (active) in experiment [1]; 96.4% with PEG-3 [2]; 97.6% with PEG-3 [3]; 86.9% with Rat fibroblasts (CREF) [4]; 87.4% in the experiment on Rat fibroblasts (CREF) [5].

As for `CCN1C(=O)C(=Cc2cccc(OC)c2Oc2ccc([N+](=O)[O-])cc2[N+](=O)[O-])SC1=S`, the results for the inhibition (in experiment [1]; in the experiment with PEG-3 [2]; with PEG-3 [3]) were 27.9% (active), 21.1% and 46.1%, respectively.

In the case of `CC(C)(c1ccccc1)c1ccc(OCC(O)CNC2CCN(Cc3ccccc3)CC2)cc1` (stereo not given), the inhibition is 35.2% (active) in experiment [1], 102% with PEG-3 [2] and 98.9% with PEG-3 [3].

As for `O=C(CCSc1nc2ccccc2s1)N/N=C/c1c(O)ccc2ccccc12`, the inhibition in experiment [1] was 31.6% (active); with PEG-3 [2], 58.9%; with PEG-3 [3], 82.3%; with Rat fibroblasts (CREF) [4], 40.6%; in the experiment with Rat fibroblasts (CREF) [5], 38%.

Regarding `COc1cccc2sc(N(CCCN(C)C)C(=O)C(c3ccccc3)c3ccccc3)nc12`, the inhibition in experiment [1] was 24.8% (active); in experiment [6], 99.6% (active); in the experiment with PEG-3 [2], 102%; with PEG-3 [3] it was 95.1%.

The values above are taken from PubChem BioAssay.
